# PubChem BioAssay (NCATS)
# Unmarked numbers belong to inactive results. Results filed as inconclusive are left out. A call without a number means that no potency is given here. Calls of active or inactive are those of the source. Unless noted, calls come from the whole dose curve; as a rule, active = well fitted curve in the direction sought with a large enough effect; inconclusive = small, poorly fitted or top-dose-only effect, or another doubt; inactive = no such curve, though single readings can be large; an effect the other way counts as inactive or inconclusive.
# Columns and labels:
# [1] = target: Ubiquitin carboxyl-terminal hydrolase 1 (Homo sapiens) (UniProt O94782); experiment: Inhibitors of USP1/UAF1: Pilot qHTS (AID 504865); note: nearly all actives have a fitted effect of over 35% in size; note: potency is the fitted concentration of half-maximal effect
# Ubiquitin carboxyl-terminal hydrolase 1 (Homo sapiens), sequence (O94782 whole entry, looked up): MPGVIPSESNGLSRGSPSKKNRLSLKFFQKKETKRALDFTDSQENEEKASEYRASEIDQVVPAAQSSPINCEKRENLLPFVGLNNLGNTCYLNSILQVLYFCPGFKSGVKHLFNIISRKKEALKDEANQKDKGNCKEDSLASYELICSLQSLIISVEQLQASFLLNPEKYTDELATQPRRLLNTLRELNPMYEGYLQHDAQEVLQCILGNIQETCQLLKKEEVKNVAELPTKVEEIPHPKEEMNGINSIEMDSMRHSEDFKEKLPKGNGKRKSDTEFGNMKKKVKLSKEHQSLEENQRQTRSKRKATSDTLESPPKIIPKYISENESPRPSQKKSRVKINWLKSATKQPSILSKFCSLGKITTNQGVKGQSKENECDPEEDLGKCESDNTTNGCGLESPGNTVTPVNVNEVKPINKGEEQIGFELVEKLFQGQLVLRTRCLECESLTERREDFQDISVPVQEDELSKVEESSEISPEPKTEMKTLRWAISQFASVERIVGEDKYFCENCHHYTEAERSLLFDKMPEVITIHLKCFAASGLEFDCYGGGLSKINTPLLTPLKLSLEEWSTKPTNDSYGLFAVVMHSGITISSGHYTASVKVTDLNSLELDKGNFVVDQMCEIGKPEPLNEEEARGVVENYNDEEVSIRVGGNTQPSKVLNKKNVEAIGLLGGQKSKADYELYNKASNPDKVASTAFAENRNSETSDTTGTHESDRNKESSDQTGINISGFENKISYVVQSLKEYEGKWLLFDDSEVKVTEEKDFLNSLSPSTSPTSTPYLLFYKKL
# Outline: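 Kinetic fluorescence assay: 1nM USP1/UAF1, 15 min compound preincubation, then 150nM Ub-Rho; 480/540 nm.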
# [2] = target: Cytochrome P450 3A4 (Homo sapiens) (UniProt P08684); experiment: qHTS Assay for Inhibitors and Substrates of Cytochrome P450 3A4 (AID 884); note: series mostly up to about 57 µM; nearly all actives have a fitted effect of over 50% in size
# Cytochrome P450 3A4 (Homo sapiens), sequence (P08684 whole entry, looked up): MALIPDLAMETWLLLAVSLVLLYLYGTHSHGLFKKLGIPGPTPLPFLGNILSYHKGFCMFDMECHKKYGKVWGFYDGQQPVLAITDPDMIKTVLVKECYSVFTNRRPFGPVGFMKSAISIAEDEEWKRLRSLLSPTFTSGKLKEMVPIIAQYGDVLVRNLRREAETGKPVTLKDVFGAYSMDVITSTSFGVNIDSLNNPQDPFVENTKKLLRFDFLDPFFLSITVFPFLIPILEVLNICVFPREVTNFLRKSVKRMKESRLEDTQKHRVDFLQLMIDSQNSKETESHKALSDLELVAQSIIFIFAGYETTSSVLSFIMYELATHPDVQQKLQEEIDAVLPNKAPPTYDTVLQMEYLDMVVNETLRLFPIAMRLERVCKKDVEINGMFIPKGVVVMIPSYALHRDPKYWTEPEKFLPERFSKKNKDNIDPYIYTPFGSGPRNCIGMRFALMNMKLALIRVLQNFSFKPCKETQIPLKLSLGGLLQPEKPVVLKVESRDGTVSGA
# Outline: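 20 nM human CYP3A4 with 25 uM Luciferin-PPXE (at KM) in 200 mM KPO4, preincubated 10 min with compound; NADPH regeneration started a 60 min RT reaction. Luciferin detected by luminescence, normalized to 57 uM ketoconazole as full inhibition.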
# [3] = target: DNA dC->dU-editing enzyme APOBEC-3G (Homo sapiens) (UniProt Q9HC16); experiment: qHTS for inhibitors of Vif-A3G interactions: Validation (AID 588379)
# DNA dC->dU-editing enzyme APOBEC-3G (Homo sapiens), sequence (Q9HC16 whole entry, looked up): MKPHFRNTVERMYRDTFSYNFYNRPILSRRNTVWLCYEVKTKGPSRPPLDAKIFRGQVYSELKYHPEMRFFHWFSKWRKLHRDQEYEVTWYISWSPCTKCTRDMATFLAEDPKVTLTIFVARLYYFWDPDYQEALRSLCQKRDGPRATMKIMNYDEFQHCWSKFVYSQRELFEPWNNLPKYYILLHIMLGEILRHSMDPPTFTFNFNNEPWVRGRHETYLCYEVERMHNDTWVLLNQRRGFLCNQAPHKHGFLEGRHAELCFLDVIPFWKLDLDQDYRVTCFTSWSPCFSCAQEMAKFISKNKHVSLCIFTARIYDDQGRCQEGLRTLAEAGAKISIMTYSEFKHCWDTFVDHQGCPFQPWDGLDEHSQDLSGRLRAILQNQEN
# Outline: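 HeLa cells stably expressing Vif and A3G-eYFP, 700 cells/well, incubated overnight at 37 deg C, then exposed to compound overnight at 37 deg C. Inhibition of Vif-mediated degradation read as increased yellow fluorescence (Ex 488/Em 500-530) by laser-scanning cytometry.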
# [4] = target: Alpha-galactosidase (Coffea arabica) (UniProt Q42656); experiment: Counterscreen for Glucocerebrosidase Inhibitors: qHTS Assay for Coffee Bean alpha-Galactosidase at pH 4.5 (AID 957); note: series mostly up to about 77 µM
# Alpha-galactosidase (Coffea arabica), sequence (Q42656 whole entry, looked up): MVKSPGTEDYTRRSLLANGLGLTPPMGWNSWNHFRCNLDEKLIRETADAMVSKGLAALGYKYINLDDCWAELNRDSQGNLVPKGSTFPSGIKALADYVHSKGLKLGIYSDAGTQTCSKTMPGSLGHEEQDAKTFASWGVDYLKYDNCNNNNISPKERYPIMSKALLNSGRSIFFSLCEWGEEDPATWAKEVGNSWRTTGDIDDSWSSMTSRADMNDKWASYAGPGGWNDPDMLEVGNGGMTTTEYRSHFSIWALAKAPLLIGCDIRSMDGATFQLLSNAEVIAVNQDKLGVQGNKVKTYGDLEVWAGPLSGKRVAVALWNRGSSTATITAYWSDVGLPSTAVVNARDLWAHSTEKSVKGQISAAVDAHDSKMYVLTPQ
# Outline: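 AC50 values derive from Hill-equation modeling of concentration-response data, normalized to no-enzyme and full-activity controls. The pH 4.5 citrate assay used 2 nM coffee bean enzyme and 80 uM fluorogenic substrate for 20 min.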
# [5] = target: Alpha-galactosidase (Coffea arabica) (UniProt Q42656); experiment: Counterscreen for Glucocerebrosidase Inhibitors: qHTS Assay for Coffee Bean alpha-Galactosidase at pH 5.9 (AID 998)
# Outline: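 Green coffee bean enzyme (2 nM final) was incubated with compounds (0.7 nM–77 uM) and 4-methylumbelliferyl alpha-D-galactopyranoside (80 uM) in citrate buffer pH 5.9, 20 min at room temperature. High-pH stop; fluorescence 365/440 nm; AC50 from Hill fits.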
# [6] = Inducers of the Endoplasmic Reticulum Stress Response (ERSR) in human glioma: Validation (AID 504836)
# Outline: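 Stably transfected U87-MG human glioma cells carrying a GRP78-based luminescent sensor were seeded at 1000 cells/well, pin-dosed with compounds and incubated 16 h. Luciferase reagent was then added, and end-point luminescence was read after 10 min at room temperature.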
# [7] = target: Cytochrome P450 3A4 (Homo sapiens) (UniProt P08684); experiment: qHTS Assay for Activators of Cytochrome P450 3A4 (AID 885); note: nearly all actives have a fitted effect of over 65% in size
# Outline: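 Quantitative HTS format: compounds preincubated with 20nM human CYP3A4 and Luciferin-PPXE substrate at KM, reaction started by NADPH regeneration, stopped after 60 min, luciferase luminescence read 20 min later.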
# [8] = Confirmation and Secondary Assay for Modulators of Hemoglobin Beta Chain Splicing at IVS2 654 locus (AID 910);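 note: per-well total GFP intensity by laser scanning cytometry after 2-day treatment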
# Outline: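 HeLa cells stably carrying EGFP interrupted by mutant beta-globin IVS2-654 intron (CMV-driven) were treated with compound for 2 days at 37C; corrected splicing was scored as total peak GFP intensity per well (488 nm excitation, 500-520 nm emission).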
# [9] = Confirmation and Secondary Assay for Modulators of Hemoglobin Beta Chain Splicing at IVS2 705 locus (AID 930);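 note: HeLa cells stably expressing the EGFP-705 splicing reporter; GFP fluorescence per well restored by corrected splicing of the IVS2-705 intron in EGFP; series mostly up to about 46 µM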
# Outline: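 HeLa IVS2-705 EGFP reporter cells, 500/well, compound 2 d at 37C; correct splicing yields fluorescent EGFP. Control: 500 nM antisense PNA. Read-out: total peak GFP intensity.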
# [10] = target: Estrogen receptor (Homo sapiens) (UniProt P03372); experiment: qHTS assay for small molecule agonists of estrogen receptor alpha signaling (AID 588514; calls by dose curve; note: nearly all actives have a fitted effect of over 70% in size)
# Estrogen receptor (Homo sapiens), sequence (P03372 whole entry, looked up): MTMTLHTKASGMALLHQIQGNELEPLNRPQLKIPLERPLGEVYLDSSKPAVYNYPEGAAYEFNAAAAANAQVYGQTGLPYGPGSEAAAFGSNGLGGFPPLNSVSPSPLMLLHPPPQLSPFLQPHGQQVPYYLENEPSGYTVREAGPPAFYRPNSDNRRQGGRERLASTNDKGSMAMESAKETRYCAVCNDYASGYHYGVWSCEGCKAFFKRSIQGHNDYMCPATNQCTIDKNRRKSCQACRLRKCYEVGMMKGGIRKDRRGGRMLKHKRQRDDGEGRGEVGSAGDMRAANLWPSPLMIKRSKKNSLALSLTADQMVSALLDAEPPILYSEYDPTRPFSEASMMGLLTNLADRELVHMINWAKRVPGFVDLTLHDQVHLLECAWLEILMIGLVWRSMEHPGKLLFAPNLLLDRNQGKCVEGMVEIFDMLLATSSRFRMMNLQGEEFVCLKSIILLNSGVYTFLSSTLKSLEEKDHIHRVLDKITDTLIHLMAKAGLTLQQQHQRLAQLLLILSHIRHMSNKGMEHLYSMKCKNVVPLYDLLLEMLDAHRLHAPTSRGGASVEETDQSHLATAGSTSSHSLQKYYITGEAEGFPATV
# Outline: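 Reporter-gene assay. […] controls beta-lactamase in HEK 293 GripTite cells; after 18 hrs with compound, CCF4 substrate is added for 2 hrs and fluorescence is read.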
# [11] = target: Bile acid receptor (Homo sapiens) (UniProt Q96RI1); experiment: qHTS assay for small molecule agonists of farnesoid X receptor signaling (AID 588527; calls by dose curve; note: series mostly up to about 77 µM); conditions: HEK293T FXR-UAS-bla, beta-lactamase ratio, 16 h; activation: hits give high values
# Bile acid receptor (Homo sapiens), sequence (Q96RI1 whole entry, looked up): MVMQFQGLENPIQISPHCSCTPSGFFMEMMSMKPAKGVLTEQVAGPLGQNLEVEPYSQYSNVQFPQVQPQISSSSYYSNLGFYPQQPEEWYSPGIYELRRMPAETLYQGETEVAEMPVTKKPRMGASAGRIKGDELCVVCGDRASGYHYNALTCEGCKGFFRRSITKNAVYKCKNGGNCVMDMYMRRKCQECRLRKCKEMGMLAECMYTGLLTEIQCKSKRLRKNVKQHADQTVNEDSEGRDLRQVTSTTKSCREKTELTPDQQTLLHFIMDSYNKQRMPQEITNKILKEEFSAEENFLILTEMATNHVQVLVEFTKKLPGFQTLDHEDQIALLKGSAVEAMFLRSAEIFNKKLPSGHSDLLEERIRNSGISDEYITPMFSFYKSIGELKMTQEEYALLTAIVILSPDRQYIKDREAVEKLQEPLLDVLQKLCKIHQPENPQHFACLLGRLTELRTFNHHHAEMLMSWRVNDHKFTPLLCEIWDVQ
# Outline: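 Quantitative HTS used FXR-UAS-bla HEK293T cells with 16 h compound incubation at 37 C. EC50 values came from concentration-response curves normalized to chenodeoxycholic acid.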
# [12] = target: Peroxisome proliferator-activated receptor delta (Homo sapiens) (UniProt Q03181); experiment: qHTS assay for small molecule agonists of peroxisome proliferator-activated receptor delta signaling (AID 588534; calls by dose curve)
# Peroxisome proliferator-activated receptor delta (Homo sapiens), sequence (Q03181 whole entry, looked up): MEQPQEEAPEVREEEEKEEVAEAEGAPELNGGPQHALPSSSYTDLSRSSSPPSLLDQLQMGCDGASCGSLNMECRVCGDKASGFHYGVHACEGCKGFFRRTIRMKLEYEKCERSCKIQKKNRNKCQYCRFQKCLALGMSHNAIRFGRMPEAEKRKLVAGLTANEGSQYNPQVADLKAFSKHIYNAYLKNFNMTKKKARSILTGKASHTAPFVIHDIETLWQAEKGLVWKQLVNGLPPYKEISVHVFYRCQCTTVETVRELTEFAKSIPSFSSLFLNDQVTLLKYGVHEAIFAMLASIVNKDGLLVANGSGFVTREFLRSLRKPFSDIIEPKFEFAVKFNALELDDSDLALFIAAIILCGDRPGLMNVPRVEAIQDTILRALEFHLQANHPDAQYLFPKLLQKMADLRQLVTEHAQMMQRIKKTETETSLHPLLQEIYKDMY
# Outline: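 Reporter cells were plated and held 5 hrs at 37 C before compounds were added. After 18 hrs at 37 C, CCF4 dye was loaded for 2 hrs at RT and fluorescence measured.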
# [13] = target: Vitamin D3 receptor (Homo sapiens) (UniProt P11473); experiment: qHTS assay for small molecule agonists of vitamin D receptor signaling (AID 588543; calls by dose curve)
# Vitamin D3 receptor (Homo sapiens), sequence (P11473 whole entry, looked up): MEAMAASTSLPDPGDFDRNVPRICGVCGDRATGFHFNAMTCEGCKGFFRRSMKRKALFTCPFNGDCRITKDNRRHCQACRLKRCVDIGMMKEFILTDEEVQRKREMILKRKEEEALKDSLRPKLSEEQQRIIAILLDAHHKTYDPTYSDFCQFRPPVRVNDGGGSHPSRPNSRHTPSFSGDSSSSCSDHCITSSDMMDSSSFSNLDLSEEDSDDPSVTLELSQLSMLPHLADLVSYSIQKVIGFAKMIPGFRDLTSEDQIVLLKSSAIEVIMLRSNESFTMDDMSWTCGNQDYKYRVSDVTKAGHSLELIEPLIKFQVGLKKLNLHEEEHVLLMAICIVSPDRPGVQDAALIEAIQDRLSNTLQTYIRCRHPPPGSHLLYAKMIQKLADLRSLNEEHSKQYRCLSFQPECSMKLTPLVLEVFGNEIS
# Outline: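 qHTS in agonist mode: compound titrations stimulate a VDR-driven β-lactamase reporter in HEK293T cells over 16 h at 37 °C. Response normalized to 50 nM 1α,25-dihydroxyvitamin D3 = 100%, DMSO = 0%; Hill fitting gives EC50 and maximal response.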
# [14] = qHTS assay for small molecule activators of the nuclear factor-kappa B (NF-kB) signaling pathway (AID 651749; active = well fitted activation curve with a large enough effect in the signal ratio; the % refers to the signal ratio; note: series mostly up to about 77 µM); conditions: NF-kB-bla ME-180 cells, beta-lactamase FRET ratio, 16 h; activation: hits give high values
# Outline: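 ME-180 cells stably carrying a beta-lactamase reporter under an NF-kB response element were exposed to compound or DMSO vehicle for 16 hr at 37C, 5% CO2. Pathway activation was read by FRET, since reporter expression disrupts FRET.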
# [15] = target: Peroxisome proliferator-activated receptor alpha (Homo sapiens) (UniProt Q07869); experiment: qHTS assay for small molecule agonists of the peroxisome proliferator-activated receptor alpha (PPARalpha) signaling pathway (AID 651778); conditions: PathHunter PPARalpha complementation, chemiluminescence, 6 h; max response: hits give high values
# Peroxisome proliferator-activated receptor alpha (Homo sapiens), sequence (Q07869 whole entry, looked up): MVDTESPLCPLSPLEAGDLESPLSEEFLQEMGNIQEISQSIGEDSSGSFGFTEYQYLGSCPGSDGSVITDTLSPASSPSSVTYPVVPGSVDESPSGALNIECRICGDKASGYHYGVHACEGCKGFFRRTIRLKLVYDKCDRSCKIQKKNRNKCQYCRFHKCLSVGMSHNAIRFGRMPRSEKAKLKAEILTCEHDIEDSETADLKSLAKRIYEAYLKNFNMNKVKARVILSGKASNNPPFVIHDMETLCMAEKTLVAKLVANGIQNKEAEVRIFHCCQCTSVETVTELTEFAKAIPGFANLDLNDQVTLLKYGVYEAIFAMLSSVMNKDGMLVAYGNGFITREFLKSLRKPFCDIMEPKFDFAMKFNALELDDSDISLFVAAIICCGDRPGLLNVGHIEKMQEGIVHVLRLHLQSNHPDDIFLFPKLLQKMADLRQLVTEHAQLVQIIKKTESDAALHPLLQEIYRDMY
# Outline: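 Cells plated at 2,000/well and held overnight at 37 C, 5% CO2, then compound added by pin tool for 6 hr; after PathHunter detection reagent and 60 min at room temperature, chemiluminescence from enzyme complementation was read.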
# [16] = qHTS assay for cell viability of HEK293 cells (AID 743288); conditions: ATP luminescence (CellTiter-Glo), 18 h; max response: hits give low values; note: potency is the fitted concentration of half-maximal effect; nearly all actives have a fitted effect of over 50% in size
# Outline: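 The Tox21 protocol used parental HEK293 cells treated for 18 h at 37 C with compounds delivered by pintool; ATP-coupled luminescence after 30 min at room temperature gave viability.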
# [17] = target: Nuclear receptor subfamily 1 group I member 2 (Rattus norvegicus) (UniProt Q9R1A7); experiment: qHTS assay for small molecule activators of the rat pregnane X receptor (rPXR) signaling pathway (AID 651751; call rule not given here); conditions: rPXR reporter cells, luciferase (One-Glo), 24 h
# Nuclear receptor subfamily 1 group I member 2 (Rattus norvegicus), sequence (Q9R1A7 whole entry, looked up): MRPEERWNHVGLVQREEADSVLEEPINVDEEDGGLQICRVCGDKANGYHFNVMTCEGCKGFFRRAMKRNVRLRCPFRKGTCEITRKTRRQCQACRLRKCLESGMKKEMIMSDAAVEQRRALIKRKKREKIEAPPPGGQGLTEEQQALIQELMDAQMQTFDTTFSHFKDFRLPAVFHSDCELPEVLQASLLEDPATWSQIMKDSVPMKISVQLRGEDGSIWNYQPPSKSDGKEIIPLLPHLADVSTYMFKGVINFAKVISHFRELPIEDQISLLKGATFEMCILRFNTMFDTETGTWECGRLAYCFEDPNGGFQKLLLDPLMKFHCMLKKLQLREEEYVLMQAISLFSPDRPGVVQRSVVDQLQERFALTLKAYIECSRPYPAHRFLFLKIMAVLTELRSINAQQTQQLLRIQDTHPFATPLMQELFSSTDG
# [18] = qHTS assay for small molecule activators of the human pregnane X receptor (PXR) signaling pathway (AID 720659; call rule not given here)
smiles,measurement,setting,value
C[C@]12CC[C@@H]3c4ccc(O)cc4C[C@@H](CCCCCCCCCS(=O)CCCC(F)(F)C(F)(F)F)C3[C@@H]1CC[C@@H]2O (some centres undefined),Potency,[1],inactive
CN1C[C@@H](C(=O)N[C@@]2(C)O[C@]3(O)C4CCCN4C(=O)[C@@H](Cc4ccccc4)N3C2=O)C=C2c3cccc4[nH]cc(c34)C[C@@H]21 (some centres undefined),Potency,[1],50.1 µM (active)
CC1(C)S[C@H]2[C@@H](N)C(=O)N2[C@H]1C(=O)O,Potency,[2],inactive
same,Potency,[1],inactive
same,outcome,[3],inactive
NC(N)=NC(=O)c1nc(Cl)c(N2CCCCCC2)nc1N,outcome,[4],inactive
same,outcome,[5],inactive
same,outcome,[6],inactive
O=C1c2ccccc2C(=O)c2c(NCCc3ccc(O)cc3)ccc(NCCc3ccc(O)cc3)c21,outcome,[6],inactive
C=CCc1cccc(C=NNC(=O)CN2CCN(Cc3ccccc3)CC2)c1O,outcome,[6],inactive
CC[C@@H]1CN2CCc3cc(OC)c(OC)cc3[C@H]2C[C@@H]1C[C@H]1NCCc2cc(OC)c(OC)cc21,Potency,[1],inactive
COc1cc2c(cc1OC)-c1c(OC)c(OC)c(C=O)c3c1[C@H](C2)N(C)CC3,Potency,[7],inactive
same,Potency,[1],20 µM (active)
same,outcome,[3],inactive
COc1ccc2c(c1)CCC1[C@@H]2CCC2(C)[C@@H](NCCCCCCN3C(=O)C=CC3=O)CC[C@@H]12 (some centres undefined),Potency,[1],inactive
CN1[C@@H]2CC(OC(=O)[C@@H](CO)c3ccccc3)C[C@@H]1[C@H]1O[C@H]12 (some centres undefined),Potency,[1],inactive
O=C1C=C2C(=CCOC2O)O1 (centres undefined),Potency,[2],inactive
same,Potency,[8],inactive
same,outcome,[9],inactive
same,Potency,[1],50.1 µM (active)
same,Potency,[10],inactive
same,activation,[11],-4.19%
same,outcome,[12],inactive
same,outcome,[13],inactive
same,activation,[14],2.18%
same,max response,[15],0.776%
same,Potency,[16],8.91 µM (active)
same,max response,[17],-14.8%
same,outcome,[18],inactive
